Experimental data published in PubChem BioAssay (Tox21).
Results filed as inconclusive are left out. The source made the active and inactive calls. Unless noted, the call rests on the fitted dose curve; in most records, active means well fitted curve in the direction sought with a large enough effect in the repeat runs; inconclusive means weak or mixed curves; inactive means flat fitted curve, though single readings scatter.

How the values were obtained:
[1] = qHTS assay to test for compound auto fluorescence at 535 nm (green) in HEK293 cells (AID 720680)
[2] = qHTS assay to test for compound auto fluorescence at 460 nm (blue) in HEK293 cell free culture (AID 720681)
Outline: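 Blue fluorescence (Ex 405/Em 460 nm, triamterene-equivalent) was read immediately after pin transfer of compound or DMSO into medium (DMEM, 10% FBS) without cells.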

[3] = qHTS assay to test for compound auto fluorescence at 535 nm (green) in HEK293 cell free culture (AID 720682)
Outline: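 Each library compound, or DMSO control, is added by pintool to medium alone, comprising DMEM and 10% FBS. Emission at 535 nm following 485 nm excitation is quantified against fluorescein.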

[4] = qHTS assay to test for compound auto fluorescence at 590 nm (red) in HEK293 cell free culture (AID 720683)
Outline: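 Red-channel autofluorescence of compounds in culture medium (DMEM, 10% FBS), no cells, measured at 540/590 nm. Rose Bengal sodium is the reference fluorophore for equivalence.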

[5] = qHTS assay to test for compound auto fluorescence at 590 nm (red) in HepG2 cell free culture (AID 720684)
Outline: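 Steps: dispense MEM/10% FBS medium, no cells; pin compound or DMSO vehicle; read red channel, Ex/Em 540/590 nm. Output given as Rose Bengal sodium equivalents.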

[6] = qHTS assay to test for compound auto fluorescence at 460 nm (blue) in HepG2 cell free culture (AID 720685)
Outline: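 Compound (23 nL) or DMSO pinned into cell-free MEM with 10% FBS; blue fluorescence read at 405/460 nm excitation/emission, expressed as auto-fluorescence equivalency to triamterene.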

[7] = qHTS assay to test for compound auto fluorescence at 535 nm (green) in HepG2 cell free culture (AID 720686)
[8] = qHTS assay to test for compound auto fluorescence at 460 nm (blue) in HepG2 cells (AID 720687)
Outline: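 Blue-channel autofluorescence (Ex/Em 405/460 nm, triamterene-equivalent) was measured after 1 hr compound exposure at 37 C, 5% CO2. Cells were HepG2, plated overnight at 37 C in MEM plus 10% FBS.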

[9] = target: Glucocorticoid receptor (Homo sapiens) (UniProt P04150); test: qHTS assay to identify small molecule agonists of the glucocorticoid receptor (GR) signaling pathway (AID 720691; active means well fitted activation curve with a large enough effect in the signal ratio in the repeat runs, not every such curve was filed as active; the % refers to the signal ratio)
Sequence of Glucocorticoid receptor (Homo sapiens) (P04150 whole entry, looked up): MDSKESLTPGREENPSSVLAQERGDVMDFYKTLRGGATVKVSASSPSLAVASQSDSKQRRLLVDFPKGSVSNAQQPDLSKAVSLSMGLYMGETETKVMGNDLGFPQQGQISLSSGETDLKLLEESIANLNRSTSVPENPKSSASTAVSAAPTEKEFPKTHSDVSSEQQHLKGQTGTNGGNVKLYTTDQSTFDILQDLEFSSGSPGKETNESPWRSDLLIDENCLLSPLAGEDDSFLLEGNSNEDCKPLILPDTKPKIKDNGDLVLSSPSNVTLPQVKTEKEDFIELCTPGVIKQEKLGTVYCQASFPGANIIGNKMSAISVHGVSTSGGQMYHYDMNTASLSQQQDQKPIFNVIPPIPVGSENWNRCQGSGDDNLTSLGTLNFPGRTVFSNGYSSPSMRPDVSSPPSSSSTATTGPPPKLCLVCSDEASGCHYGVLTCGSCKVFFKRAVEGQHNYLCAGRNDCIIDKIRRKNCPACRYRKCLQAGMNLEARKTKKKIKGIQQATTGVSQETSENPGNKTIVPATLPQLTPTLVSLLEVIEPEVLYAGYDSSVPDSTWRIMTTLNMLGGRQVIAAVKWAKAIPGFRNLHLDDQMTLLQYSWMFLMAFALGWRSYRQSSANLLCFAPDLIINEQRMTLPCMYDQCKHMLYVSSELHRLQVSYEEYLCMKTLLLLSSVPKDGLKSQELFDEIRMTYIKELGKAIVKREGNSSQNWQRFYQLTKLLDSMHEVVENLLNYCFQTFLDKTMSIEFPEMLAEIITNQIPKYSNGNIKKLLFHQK
Outline: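 Fluorescence intensity from LiveBLAzer B/G FRET substrate (2 h, room temperature) reports beta-lactamase expression driven by the glucocorticoid response element in GR-bla HeLa cells after 18 h compound exposure at 37 C.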

[10] = target: Glucocorticoid receptor (Homo sapiens) (UniProt P04150); test: qHTS assay to identify small molecule antagonists of the glucocorticoid receptor (GR) signaling pathway (AID 720692; active means well fitted inhibition curve with a large enough effect in the signal ratio in the repeat runs, not every such curve was filed as active; the % refers to the signal ratio)
Outline: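 HeLa GR-bla cells; cmpd + dex 5 nM final, 18 h 37 C; LiveBLAzer B/G FRET substrate 2 h RT; fluorescence intensity read. Antagonist mode, qHTS.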
On the % scale 0 is the no-effect control and ±100 the full control effect.

O=C=NCC1CCCC(CN=C=O)C1 (stereo unspecified)
inactive: outcome [1] | outcome [2] | outcome [3] | outcome [4] | outcome [5] | outcome [6] | outcome [7] | outcome [8]

CC(C)OC(=O)OCOP(=O)(CO[C@H](C)Cn1cnc2c(N)ncnc21)OCOC(=O)OC(C)C
inactive: outcome [1] | outcome [2] | outcome [3] | outcome [4] | outcome [5] | outcome [6]

Cn1c(=O)c2c(ncn2CCO)n(C)c1=O
inactive: outcome [1] | outcome [2] | outcome [3] | outcome [4] | outcome [5] | outcome [6] | outcome [7] | outcome [8]

O=C(O)[C@H](O)c1ccccc1
inactive: outcome [1] | outcome [2] | outcome [3] | outcome [4] | outcome [5] | outcome [6] | outcome [7]

O=S(=O)(O)c1ccc2c(N=Nc3ccc(S(=O)(=O)O)c4ccccc34)c(O)c(S(=O)(=O)O)cc2c1
inactive: outcome [1] | outcome [2] | outcome [3] | outcome [4] | outcome [5] | outcome [6] | outcome [7] | outcome [8]

CCC[C@@H]1C[C@@H](C(=O)N[C@@H]([C@H]2O[C@H](SC)[C@H](O)[C@@H](O)[C@H]2O)[C@@H](C)O)N(C)C1
inactive: outcome [1] | outcome [2] | outcome [3] | outcome [4] | outcome [5] | outcome [6] | outcome [7] | outcome [8] | Potency [9] | outcome [10]

CCCCSCCCC
inactive: outcome [1] | outcome [2] | outcome [3] | outcome [4] | outcome [5] | outcome [6] | outcome [7] | outcome [8] | Potency [9] | outcome [10]

CCn1cc(C(=O)O)c(=O)c2cnc(N3CCCC3)nc21
inactive: fluorescence, % of fluorescein [1] 0.0361% [at 18.6 µM] | fluorescence, % of fluorescent control [2] 0.169% [at 18.6 µM] | activity change [3] -0.0351% [at 18.6 µM] | fluorescence, % of fluorescent control [4] -0.162% [at 18.6 µM] | fluorescence, % of Rose Bengal [5] 0.682% [at 18.6 µM] | fluorescence, % of fluorescent control [6] 0.141% [at 18.6 µM] | fluorescence, % of fluorescein control [7] -0.0006% [at 18.6 µM] | fluorescence, % of fluorescent control [8] 2.47% [at 18.6 µM] | Potency [9] | outcome [10]

C=CCN1C[C@H](C(=O)N(CCCN(C)C)C(=O)NCC)C[C@@H]2c3cccc4[nH]cc(c34)C[C@H]21
inactive: outcome [1] | outcome [2] | outcome [3] | outcome [4] | outcome [5] | outcome [6] | outcome [7] | outcome [8] | Potency [9] | outcome [10]

O=C(Cn1ccnc1[N+](=O)[O-])NCc1ccccc1
inactive: outcome [1] | outcome [2] | outcome [3] | outcome [4] | outcome [5] | outcome [6] | outcome [7] | outcome [8] | Potency [9] | outcome [10]

O=C(O)CNC(=O)CNC(=O)CNC(=O)CSC(=O)c1ccccc1
inactive: outcome [1] | outcome [2] | outcome [3] | outcome [4] | outcome [5] | outcome [6] | outcome [7] | outcome [8] | Potency [9] | outcome [10]

C=C(C)[C@@H]1CC=C(C)C(=O)C1
inactive: outcome [1] | outcome [2] | outcome [3] | outcome [4] | outcome [5] | outcome [6] | outcome [7] | outcome [8] | Potency [9] | outcome [10]

C=CCCCCCCCC
inactive: outcome [1] | outcome [2] | outcome [3] | outcome [4] | outcome [5] | outcome [6] | outcome [7] | outcome [8] | Potency [9] | outcome [10]

COC(=O)c1ccccc1C(=O)O
inactive: outcome [1] | outcome [2] | outcome [3] | outcome [4] | outcome [5] | outcome [6] | outcome [7] | outcome [8] | Potency [9] | outcome [10]

c1ccc2cnccc2c1
inactive: outcome [1] | outcome [2] | outcome [3] | outcome [4] | outcome [5] | outcome [6] | outcome [7] | outcome [8] | Potency [9] | outcome [10]

c1ccc(-c2nn[nH]n2)cc1
inactive: outcome [1] | outcome [2] | outcome [3] | outcome [4] | outcome [5] | outcome [6] | outcome [7] | outcome [8] | Potency [9]

C=C(C)C1CC=C(C)C(=O)C1 (stereo unspecified)
inactive: outcome [1] | outcome [2] | outcome [3] | outcome [4] | outcome [5] | outcome [6] | outcome [7] | outcome [8] | Potency [9] | outcome [10]

CCC(C)C(C)=O (stereo unspecified)
inactive: outcome [1] | outcome [2] | outcome [3] | outcome [4] | outcome [5] | outcome [6] | outcome [7] | outcome [8] | Potency [9] | outcome [10]

CC(S)C(C)S (stereo unspecified)
inactive: outcome [1] | outcome [2] | outcome [3] | outcome [4] | outcome [5] | outcome [6] | outcome [7] | outcome [8] | Potency [9] | outcome [10]

CN(C)CC/C=C1/c2ccccc2COc2ccc(CC(=O)O)cc21
inactive: outcome [1] | outcome [2] | outcome [3] | outcome [4] | outcome [5] | outcome [6] | outcome [7] | outcome [8] | Potency [9] | outcome [10]

CC1=C(C(=O)O)N2C(=O)[C@@H](NC(=O)[C@H](N)C3=CCC=CC3)[C@H]2SC1
inactive: outcome [1] | outcome [2] | outcome [3] | outcome [4] | outcome [5] | outcome [6] | outcome [7] | outcome [8] | Potency [9] | outcome [10]

COc1c2occc2c(OC)c2c(=O)cc(C)oc12
inactive: fluorescence, % of fluorescein [1] -0.0108% [at 18.6 µM] | fluorescence, % of fluorescent control [2] -0.0224% [at 18.6 µM] | activity change [3] 0.0751% [at 18.6 µM] | fluorescence, % of fluorescent control [4] -0.33% [at 18.6 µM] | fluorescence, % of Rose Bengal [5] -0.125% [at 18.6 µM] | fluorescence, % of fluorescent control [6] -0.0661% [at 18.6 µM] | fluorescence, % of fluorescein control [7] 0.0616% [at 18.6 µM] | fluorescence, % of fluorescent control [8] 0.0073% [at 18.6 µM] | Potency [9] | outcome [10]

CN(C)C(C)(C)CO
inactive: outcome [1] | outcome [2] | outcome [3] | outcome [4] | outcome [5] | outcome [6] | outcome [7] | outcome [8] | Potency [9] | outcome [10]

COC(=O)/C=C\C(=O)O
inactive: outcome [1] | outcome [2] | outcome [3] | outcome [4] | outcome [5] | outcome [6] | outcome [7] | outcome [8] | Potency [9] | outcome [10]
